Assay results from the supplement of paper PMC9694430.

What was measured:
Assay in all cases: thermal shift delta Tm vs DMSO control; higher = stronger stabilization (binding)
Conditions in all cases: 12.5 µM; protein concentration 2 µM
LOC_OS01G01410-cb001 = test system: LOC_OS01G01410-cb001
Outline: (§1)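 The melting temperature shift given here is a triplicate mean, measured against protein that received only DMSO. Melting temperatures came from Boltzmann fits of differential scanning fluorimetry data on E. coli-expressed, purified rice kinase domain constructs. Each 19.5 μl well contained 2 μM kinase, 100 mM potassium phosphate pH 7.5, 150 mM NaCl, 10% glycerol, 5 × SYPRO Orange and compound in DMSO. Plates were scanned from 25°C to 95°C at 0.05°C/s.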

LOC_OS01G02750-cb003 = test system: LOC_OS01G02750-cb003
Outline: as §1

LOC_OS01G10900-cb004 = test system: LOC_OS01G10900-cb004
Outline: as §1

LOC_OS01G13800-cb001 = test system: LOC_OS01G13800-cb001
Outline: as §1

LOC_OS01G14860-cb001 = test system: LOC_OS01G14860-cb001
Outline: as §1

LOC_OS01G21960-cb002 = test system: LOC_OS01G21960-cb002
Outline: as §1

LOC_OS01G39600-cb002 = test system: LOC_OS01G39600-cb002
Outline: as §1

LOC_OS01G48390-cb002 = test system: LOC_OS01G48390-cb002
Outline: as §1

LOC_OS01G51400-cb002 = test system: LOC_OS01G51400-cb002
Outline: as §1

LOC_OS01G52050-cb004 = test system: T1, LOC_OS01G52050-cb004
T1 sequence (whole entry): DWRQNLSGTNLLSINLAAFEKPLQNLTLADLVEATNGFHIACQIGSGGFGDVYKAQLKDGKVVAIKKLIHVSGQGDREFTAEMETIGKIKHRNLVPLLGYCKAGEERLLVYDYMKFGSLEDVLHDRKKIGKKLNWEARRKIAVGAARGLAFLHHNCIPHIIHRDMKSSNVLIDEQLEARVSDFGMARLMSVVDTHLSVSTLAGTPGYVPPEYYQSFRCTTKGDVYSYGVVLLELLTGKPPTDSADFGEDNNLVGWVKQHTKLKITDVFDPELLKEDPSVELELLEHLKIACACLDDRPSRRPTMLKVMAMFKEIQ
Outline: as §1

Compound | thermal shift delta Tm (LOC_OS01G01410-cb001) [°C] | thermal shift delta Tm (LOC_OS01G02750-cb003) [°C] | thermal shift delta Tm (LOC_OS01G10900-cb004) [°C] | thermal shift delta Tm (LOC_OS01G13800-cb001) [°C] | thermal shift delta Tm (LOC_OS01G14860-cb001) [°C] | thermal shift delta Tm (LOC_OS01G21960-cb002) [°C] | thermal shift delta Tm (LOC_OS01G39600-cb002) [°C] | thermal shift delta Tm (LOC_OS01G48390-cb002) [°C] | thermal shift delta Tm (LOC_OS01G51400-cb002) [°C] | thermal shift delta Tm (LOC_OS01G52050-cb004) [°C]
C[C@H](Nc1ncnc2[nH]cnc12)c1cc2ccc(F)cc2nc1-c1ccccn1 | 0.51 | 2.1 | 0.26 | 0.16 | 0.16 | 0.92 | -0.54 | 0.94 | 0.64 | 0.37
CNc1nc(Nc2cnn([C@H]3CCN(C4COC4)C[C@@H]3F)c2Cl)ncc1C(F)(F)F | 0.23 | 0.99 | 0.28 | 0.15 | 0.15 | 1.33 | 0.09 | 1.82 | 0.18 | 1.16
CNC(=O)c1cc(COc2nnc(Nc3ccc(Cl)cc3)c3ccoc23)ccn1 [Telatinib] | 0.67 | 0.92 | 0.29 | 0.36 | 0.15 | 0.85 | -0.38 | 0.26 | 0.08 | 0.21
CC[C@@H]1C(=O)N(C)c2cnc(Nc3ccc(C(=O)N[C@H]4CC[C@H](N5CCN(CC6CC6)CC5)CC4)cc3OC)nc2N1C(C)C [Volasertib (BI 6727)] | 0.74 | 0.38 | 0.15 | 0.22 | 0.21 | 0.37 | 0.25 | 0.32 | 0.11 | 0.22
CC(C)(CCCCCC(O)CCCCCC(C)(C)C(=O)O)C(=O)O | 0.55 | 0.54 | 0.09 | 0.41 | -0.23 | 0.39 | -0.54 | 0.29 | 0.29 | 0.02
CCCCCCCCCCCCCCCCCCOP(=O)([O-])OC1CC[N+](C)(C)CC1 [Perifosine (KRX-0401)] | -2.46 | -3.08 | -2.19 | -2.02 | -1.55 | -1.07 | -4.67 | -1.63 | -3.01 | -2.26
O=c1nc(N2CCOCC2)oc2c(-c3cccc4c3sc3ccccc34)cccc12 | 0.12 | -0.86 | 3.3 | -0.44 | 0.6 | 0.45 | -0.5 | 0.27 | -0.4 | 1.17
CCn1c(=O)c(-c2cc[nH]n2)cc2c(C)nc(N)nc21 | 0.43 | 1.06 | 0.44 | 0.27 | 0.44 | 0.65 | 0.24 | 0.13 | -0.16 | 0.21
COCCNCc1ccc(-c2cc3nccc(Oc4ccc(NC(=O)C5(C(=O)Nc6ccc(F)cc6)CC5)cc4F)c3s2)nc1 [Sitravatinib (MGCD516)] | 4.2 | 7.38 | 4.89 | -0.17 | 3.69 | 0.72 | 0.85 | 6.78 | 0.58 | 4.17
COc1ccc(Cl)c(Nc2nc3ccccc3nc2NS(=O)(=O)c2cccc(NC(=O)C(C)(C)N)c2)c1 [Pilaralisib (XL147)] | 1.63 | 2.16 | 0.29 | 1.9 | 1.53 | 0.73 | 2.65 | 1.05 | 1.3 | 4.64
